Assay outcomes from PubChem.
A selection: hits, their analogues and other compounds. The true share with any hit is near 12%.
CHOP inhibitor = CHOP inhibition in unfolded protein response. CHO-K1 CHOP-promoter luciferase, tunicamycin-induced, 15-18 h. inhibition, % at 10 µM. 220,000 tested, 3.8% active. AID 2732;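 active = compounds that reduced the stress-induced luciferase reporter signal by more than about 70% of percent inhibition, limit read from the data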;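 also: 0% = tunicamycin plus vehicle and 100% = wells without tunicamycin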
Arbovirus anti = antivirals against arbovirus infection; arbovirus infection cell-based antiviral screen; inhibition, % at 10 µM; 200,000 tested, 0.37% active; AID 1251; in the data active = inhibition above about 30%
WT yeast gro inh = growth inhibition of WT yeast, mitochondrial fusion screen. mitochondrial fusion phenotypic screen, WT strain. 190,000 tested, 2.1% active. inhibition, % at 10 µM; in the data active = inhibition above about 58%; tested in S. cerevisiae
Lmaj promast = inhibitors of Leishmania major promastigote growth; 200,000 tested, 9% active; inhibition, % at 10 µM; Leishmania major promastigotes, resazurin fluorescence viability; AID 1063; in the data active = inhibition above about 50%;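 also: promastigotes grown with compound for 44 hours at 28 °C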
* = called active by the depositor; / = not tested or not shown.

SMILES	CHOP inhibitor	Arbovirus anti	WT yeast gro inh	Lmaj promast
O=C(CSc1nc(-c2ccc(F)cc2)cs1)N1CCc2ccccc21	29	-3	-8	-5
O=C(Nc1ccc2nn(-c3ccccc3)nc2c1)c1ccc(Br)o1	73*	0	14	-11
CCOC(=O)/C(C#N)=C\c1ccc(OCC(=O)Nc2ccc(C)cc2C)c(OC)c1	53	5	6	-2
Cc1ccc(-c2nnc(Cc3ccc(Cl)cc3)o2)cc1	57	-4	-13	-1
CC(=O)c1c(N2CCOCC2)nc2ccc(Br)cc2c1-c1ccccc1	-17	/	/	/
C=C(C)COc1ccc2c(C)c(CC(=O)OC)c(=O)oc2c1C	43	-21	5	58*
COc1ccccc1NC(=O)C1=C(C)Nc2nc(-c3cccs3)nn2C1c1cccnc1 (configuration not stated)	-33	-3	10	97*
Cc1cc(/C=N/NC(N)=S)c(C)n1-c1ccc(Cl)cc1	48	-4	2	89*
COC(=O)C1=C(CSCc2ccccc2)NC(=O)NC1c1cc(C)ccc1C (configuration not stated)	36	3	-4	34
Cc1ccc(CNC(=S)N2CCOCC2)cc1	-21	-1	-16	-5
CCOC(=O)C1=C(Nc2ccccc2)CC(C)(O)C(C(=O)OCC)C1c1ccc(Br)cc1 (configuration not stated)	20	6	30	92*
OCCC1CN(Cc2cccc3nonc23)CCN1Cc1ccsc1 (configuration not stated)	5	/	/	/
Cc1c(C(=O)N2c3ccccc3Sc3ccccc32)cccc1[N+](=O)[O-]	35	1	35	13
COc1ccc(C2=CC(=O)OC3(CCCC3)O2)cc1	18	9	-9	-2
CC(=O)Nc1ccc(NC(=O)CSc2ccc(C)cc2)cc1	-23	3	7	-4
Cc1nc2ccccc2nc1OCC(=O)NCC(F)(F)F	37	1	5	58*
Cc1cc(C)cc(N(CC(=O)NC2CCC(C)CC2)S(=O)(=O)c2c(C)[nH]c(=O)[nH]c2=O)c1 (configuration not stated)	-11	/	/	/
N#C/C(=C(/O)CN1CCN(c2ccccc2F)CC1)c1nc(-c2ccc(Cl)cc2)cs1	82*	-6	5	-7
Cc1cccc(OCC(=O)Nc2nnc(-c3ccco3)s2)c1	35	-1	0	6
CCOC(=O)C1CCN(S(=O)(=O)c2ccc3[nH]c(=O)oc3c2)CC1	78*	8	4	-9
Cc1ccc(Cl)c(OCCN2CCCC(C)C2)c1 (configuration not stated)	53	-15	2	91*
CCC1=[N+](C)c2cccc3cccc(c23)N1C	13	-6	59*	17
Cc1cc(NC(=O)CSc2nc3ccc(Cl)cc3[nH]2)no1	39	2	0	5
C/C(CC(=O)NC(C)(C)C)=N\NC(N)=S	28	0	-1	-5
CCOC(=O)CSc1nnnn1-c1cc(OC)c(Cl)cc1OC	32	2	13	-5
SMILES	CHOP inhibitor	Arbovirus anti	WT yeast gro inh	Lmaj promast
Cc1ccccc1-c1nc(S(=O)(=O)c2ccc(Cl)cc2)c(NCCN2CCOCC2)o1	90*	-27	/	15
c1ccc(OCCCCN2CCOCC2)cc1	7	-2	-5	79*
O=C(NC1CCCC1)c1ccc([N+](=O)[O-])s1	-18	-20	1	98*
Cc1cccc(NC(=S)N/N=C2\CC(C)(C)Oc3ccc(O)cc32)c1	20	13	1	39
COC(=O)c1scc(C)c1NS(=O)(=O)c1ccc(NC(C)=O)cc1	3	/	/	/
CNc1nnc(-c2cc3cc(Cl)ccc3oc2=O)s1	78*	2	40	25
O=C(C1=C[C@@H](c2coc3ccccc3c2=O)C[C@@H](OCCCCO)O1)N1CCN(Cc2ccc3c(c2)OCO3)CC1	9	-7	5	13
CCOc1cccc(CNCc2cccnc2)c1OCc1ccccc1	19	4	6	15
COC(=O)c1ccc(NC(=S)N2CCN(Cc3cccc(C)c3)CC2)cc1	89*	3	7	-1
C[n+]1c2n(c3ccccc31)N=C(c1cc(C(C)(C)C)c(O)c(C(C)(C)C)c1)CS2	73*	-35	76*	100*
CN1CCc2c(sc3c2c(=O)n(-c2ccccc2)c2n[nH]c(=S)n32)C1	-4	6	-4	1
Clc1ccc(-c2nc3cnccn3c2Nc2ccc3c(c2)OCO3)cc1	-21	-33	22	30
COC(=O)c1ccc(/C=C2/SC(=S)N(CCCC(=O)Nc3ccccn3)C2=O)cc1	77*	8	-11	1
O=C(CCCN1C(=O)/C(=C\c2cccc(Br)c2)SC1=S)Nc1cccnc1	2	19	26	58*
O=C(CCCSc1nc2ccccc2c(=O)[nH]1)c1ccc(F)cc1	79*	4	3	1
CN1CCN(CC(=O)Nc2ccccc2[N+](=O)[O-])CC1	7	-1	1	-3
O=C(Cn1cnc([N+](=O)[O-])n1)N/N=C/c1ccccc1O	43	4	43	100*
COc1cccc(Nc2c3c(nc4c(-c5ccccc5)c(C)nn24)CCC3)c1	6	7	67*	30
N/C(=N/O)c1ccccc1N1CCC(Cc2ccccc2)CC1	43	28	70*	23
COc1ccc(S(=O)(=O)Nc2ccc3ccccc3c2)cc1C	89*	-35	79	6
COc1ccccc1CNC(=O)CSc1ccc(-c2ccncc2)nn1	2	18	14	94*
CCc1ccc2[nH]c3nc(SCc4nnc(-c5ccc(C)cc5)o4)nnc3c2c1	28	-15	-15	-6
Cc1ccc(-c2[nH]c(-c3ccc(Cl)cc3)nc2SCC(=O)NCC2CCCO2)cc1 (configuration not stated)	54	0	22	70*
COc1ccc2c(c1)-c1c(sn(-c3ccccc3)c1=S)C(C)(C)N2	70*	-13	4	26
CC1CCCN(CCSc2ccc(Cl)cc2)C1 (configuration not stated)	23	-6	10	72*
SMILES	CHOP inhibitor	Arbovirus anti	WT yeast gro inh	Lmaj promast
CCOC(=O)N1CCN(c2c(N3CCN(c4ccccc4F)CC3)c(=O)c2=O)CC1	5	/	/	/
CC(=O)c1c(C)[nH]c(C(=O)OCC(=O)Nc2sc3c(c2C#N)CCC(C)C3)c1C (configuration not stated)	94*	/	/	/
CC(C)S(=O)(=O)C1=NSC2=NC(=O)/C(=C\c3ccc(-c4cccc(C(=O)O)c4)o3)C(=N)N21	38	30*	-9	-7
O=C(/C=C/c1cccc([N+](=O)[O-])c1)Nc1cccc(NC(=O)c2cccs2)c1	21	-32	-1	12
Cc1c(C2Nc3ccccc3NC3=C2C(=O)CC(C)(C)C3)cnn1C (configuration not stated)	-17	-16	-16	12
COc1ccc(NC(=S)/N=C(\N)Nc2nc(C)c3ccc(C)cc3n2)cc1	26	4	15	38
COc1ccc(/C=N/NC(=O)c2ccc(CSc3nc(C)cc(C)n3)cc2)cc1O	7	3	-12	-8
CC(CCc1ccccc1)NC(=S)NC(=O)c1ccco1 (configuration not stated)	-10	7	5	7
O=C(Cn1cncn1)N/N=C/c1cccnc1	-25	/	/	/
O=C1c2[nH]nc(-c3ccccc3O)c2C(c2ccc(F)cc2)N1CC1CCCO1 (configuration not stated)	39	33*	-1	44
COc1ccc(CCNc2ncnc3c2oc2ccccc23)cc1OC	/	-3	-24	12
CCOc1cc(C)c(Cl)cc1S(=O)(=O)n1ccnc1	-4	8	-6	92*
Cc1cc(C)nc(SCC(N)=O)n1	-2	/	/	/
CCOc1ccc2oc(C(=O)OC(C(=O)NC(N)=O)C(C)C)c(C)c2c1 (configuration not stated)	-18	/	/	/
COc1ccc(C(=O)C2CCCN(Cc3ccc(Sc4nncn4C)o3)C2)cc1F (configuration not stated)	11	4	7	-2
